From PubChem BioAssay (NCI)
This is part of a sample that, as a whole, favours compounds with a hit. Of some 79,000 tested, about 15% had one in any assay. Values without a mark were called inactive. Calls of active or inactive are those of the source. Rule as the data show it: active = growth inhibition above about 70%; inactive = the rest.

Columns and labels:
[1] = NCI Yeast Anticancer Drug Screen. Data for the rad50 strain (AID 155);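 also: 0% = growth of vehicle-only cultures of the same strain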; conditions: S. cerevisiae rad50 strain growth inhibition, active compounds read high
How it was run: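 Genetically altered yeast (DNA repair pathway); compound treatment; growth inhibition vs vehicle ctrl.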

[2] = NCI Yeast Anticancer Drug Screen. Data for the mec2-1 strain (AID 157); conditions: S. cerevisiae mec2-1 strain, active compounds read high
How it was run: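 Strain: mec2-1 (DNA repair/cell cycle alteration). Compound exposure, then growth measured; inhibition expressed relative to vehicle.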

[3] = NCI Yeast Anticancer Drug Screen. Data for the sgs1 mgt1 strain (AID 161);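 also: 0% = growth of cultures given vehicle only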; conditions: S. cerevisiae sgs1 mgt1 strain, active compounds read high
How it was run: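 Genetically altered yeast, compound exposure, growth inhibition relative to vehicle.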

[4] = NCI Yeast Anticancer Drug Screen. Data for the bub3 strain (AID 167); conditions: S. cerevisiae bub3 mutant strain, active compounds read high
How it was run: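 Yeast carrying a defined mutation is treated with each compound, and growth is compared with that of vehicle-exposed cells to give inhibition.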

[5] = NCI Yeast Anticancer Drug Screen. Data for the cln2 rad14 strain (AID 165);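 also: 0% = growth equal to vehicle treated cultures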; conditions: S. cerevisiae cln2 rad14 strain, active compounds read high
How it was run: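 Compounds are applied to the cln2 rad14 yeast strain, and growth is then compared with that of vehicle-treated cultures to give inhibition.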

[6] = NCI Yeast Anticancer Drug Screen. Data for the mlh1 rad18 strain (AID 175); conditions: S. cerevisiae mlh1 rad18 strain growth inhibition, active compounds read high
How it was run: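 Read-out is yeast growth inhibition, calculated against vehicle-only controls. The compound was applied to a strain engineered with DNA damage repair alterations.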

[7] = at 5.0 µM (retest, dose inferred, filed as 0.5)
[8] = at 50.0 µM (retest, dose inferred, filed as 5.0)

Row | Compound | growth inhibition [1, 7] | growth inhibition [1, 8] | growth inhibition ([1]; at 50.0 µM) | growth inhibition [2, 7] | growth inhibition [2, 8] | growth inhibition ([2]; at 50.0 µM) | growth inhibition [3, 7] | growth inhibition [3, 8] | growth inhibition ([3]; at 50.0 µM) | growth inhibition [4, 7] | growth inhibition [4, 8] | growth inhibition ([4]; at 50.0 µM) | growth inhibition [5, 7] | growth inhibition [5, 8] | growth inhibition ([5]; at 50.0 µM) | growth inhibition [6, 7] | growth inhibition [6, 8] | growth inhibition ([6]; at 50.0 µM)
1 | COc1cc(/C=C/C(=O)CC(=O)/C=C/c2ccc(O)c(OC)c2)ccc1O | 55% | 95% (active) | 83.8% (active) | 74% (active) | 93% (active) | 87.1% (active) | 20% | 89% (active) | 88% (active) | 27% | 80% (active) | 83.7% (active) | – | – | – | – | – | –
2 | COC(=O)[C@]1(C)CCC[C@@]2(C)[C@@H]3C[C@@H]4[C@H]5C[C@@]3(CC[C@@H]21)C[C@@]45C | 31% | 99% (active) | 92.2% (active) | 28% | 99% (active) | 93.5% (active) | 34% | 99% (active) | 93.7% (active) | 32% | 100% (active) | 92.2% (active) | 31% | 99% (active) | 92.3% (active) | 37% | 99% (active) | 86.8% (active)
3 | O=C(Cc1ccccc1)C(F)(F)F | 10% | 70% (active) | -8.45% | 3% | 15% | 1.95% | 4% | 20% | 42.2% | 2% | 19% | -7.95% | – | – | – | 0% | 18% | 58.8%
4 | c1ccc2sc(SSN3CC4CCC(CC4)C3)nc2c1 | 37% | 91% (active) | 56.6% | 19% | 93% (active) | 80.8% (active) | 75% (active) | 97% (active) | 86.4% (active) | 55% | 96% (active) | 83.7% (active) | 38% | 89% (active) | 21.6% | 19% | 89% (active) | 80.7% (active)
5 | COC1=CC(=O)c2c(O)c3c(c(O)c2C1=O)CC(C)(O)OC3 (stereo unspecified) | 87% (active) | 92% (active) | 78% (active) | 62% | 87% (active) | 68.8% | 89% (active) | 92% (active) | 80.2% (active) | 51% | 73% (active) | 74.6% (active) | – | – | – | 89% (active) | 97% (active) | 82.7% (active)
6 | CC(C)=C1C=C2CC[C@@H]3[C@](C)(CCC[C@@]3(C)C(=O)O)[C@H]2CC1 | -1% | 93% (active) | 88.3% (active) | 3% | 95% (active) | 90.2% (active) | 2% | 95% (active) | 91% (active) | – | – | – | -4% | 91% (active) | 90.3% (active) | 0% | 94% (active) | 88.5% (active)
7 | C=C1C(=O)OC2CC1C(OC(=O)/C=C/c1ccccc1)C/C(C)=C/CC/C(C)=C/CCC2(C)O (stereo unspecified) | 50% | 93% (active) | 82.8% (active) | 54% | 96% (active) | 81.7% (active) | 60% | 95% (active) | 84.8% (active) | – | – | – | 84% (active) | 95% (active) | 83% (active) | 77% (active) | 94% (active) | 75.9% (active)
8 | Cn1c(-c2ccccc2)c(/C=C/C2=[N+](C)c3ccccc3C2(C)C)c2ccccc21 | 88% (active) | 99% (active) | 99.6% (active) | 72% (active) | 99% (active) | 99.6% (active) | 96% (active) | 56% | 99.6% (active) | 93% (active) | 100% (active) | 99.5% (active) | – | – | – | 89% (active) | 99% (active) | 99% (active)
9 | O=C(Nc1ccc(Cl)c(Cl)c1)OCc1ccco1 | 51% | 68% | 91.4% (active) | 38% | 66% | 93% (active) | 47% | 99% (active) | 92.9% (active) | – | – | – | 35% | 90% (active) | 91.7% (active) | 48% | 76% (active) | 92% (active)
10 | CCC[CH2][Sn]([CH2]CCC)([CH2]CCC)[O]C(=O)C(OC(C)=O)c1ccccc1 (stereo unspecified) | 99% (active) | 99% (active) | 91.5% (active) | 99% (active) | 99% (active) | 92.2% (active) | 99% (active) | 99% (active) | 91.5% (active) | 99% (active) | 99% (active) | 90.2% (active) | – | – | – | 100% (active) | 100% (active) | 91% (active)
11 | CCCCC(C=O)(C=C=C(C)C)CC (stereo unspecified) | -4% | 28% | 51.4% | -2% | 0% | 52.1% | 0% | 35% | 61.3% | -13% | 2% | 66.3% | -7% | 26% | 36.4% | -32% | -4% | 16.9%
